PNC assembly inh = High Content Assay for Compounds that inhibit the Assembly of the Perinucleolar Compartment. PC3M PTB-GFP, PNC prevalence imaging, 16 h; stronger effect = lower value. activity change (PNC), negative = inhibition, % at 10 µM. hit rate 3.1% among 140,000;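 active = readout at or below -70, meaning at least 70% loss of cells showing the perinucleolar compartment, a nuclear body marking cancer cells; inconclusive = readout between -30 and a set limit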
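PC3M cells stably expressing PTB-GFP, 750–1000 cells/well, treated 16 h at 37 °C with compound (23 nl of library stock), in duplicate. After paraformaldehyde fixation and Hoechst stain, imaged at 20x; PNC prevalence scored by image analysis.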
ALDH1A1 inh = qHTS Assay for Inhibitors of Aldehyde Dehydrogenase 1 (ALDH1A1). Aldehyde dehydrogenase 1A1 (Homo sapiens), P00352. Purified ALDH1A1, NADH fluorescence, propionaldehyde substrate. Potency, µM (series often up to 75.3 µM), most hits filed as inhibitors. hit rate 7.3% among 220,000
Target sequence (P00352 whole entry, looked up): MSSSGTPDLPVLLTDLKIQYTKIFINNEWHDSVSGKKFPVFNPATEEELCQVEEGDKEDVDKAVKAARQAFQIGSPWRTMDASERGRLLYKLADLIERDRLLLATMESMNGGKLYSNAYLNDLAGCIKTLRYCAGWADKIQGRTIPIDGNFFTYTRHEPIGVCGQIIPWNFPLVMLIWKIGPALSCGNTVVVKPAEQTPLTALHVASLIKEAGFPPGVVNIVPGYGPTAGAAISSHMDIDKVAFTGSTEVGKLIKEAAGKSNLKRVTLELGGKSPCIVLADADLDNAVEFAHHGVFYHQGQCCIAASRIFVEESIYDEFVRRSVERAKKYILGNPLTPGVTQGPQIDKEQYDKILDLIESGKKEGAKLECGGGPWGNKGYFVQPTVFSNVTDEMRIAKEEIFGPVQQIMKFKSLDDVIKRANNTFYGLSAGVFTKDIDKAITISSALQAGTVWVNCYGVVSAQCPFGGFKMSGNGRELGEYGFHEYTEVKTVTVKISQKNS
HPGD block = qHTS Assay for Inhibitors of HPGD (15-Hydroxyprostaglandin Dehydrogenase) | 15-hydroxyprostaglandin dehydrogenase [NAD(+)] (Homo sapiens), P15428 | purified HPGD, NADH fluorescence kinetic, PGE2 substrate | Potency, µM, usual class: inhibitors | hit rate 4.3% among 150,000 | AID 894, 2007
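20 nM HPGD preincubated 15 min at room temperature with compound in 50 mM Tris-HCl pH 8, 0.01% Tween 20. Started with 1 mM NAD+ and 30 uM prostaglandin E2; NADH fluorescence (360/450 nm) read 5 times over 30-s intervals, last minus first.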
Each line names hits and unclear results; the compound was inactive in the other large screens. An excerpt weighted towards active compounds, which were near 11% of everything screened. Unless noted, calls follow the shape of the dose curve; as a rule, active = well fitted inhibition curve with a large enough effect (not every such curve was filed as active); inconclusive = small, poorly fitted or top-dose-only effect, or another doubt; inactive = no such curve, though single readings can be large or run the other way.

COc1ccc(NC(=S)Nc2cc(-c3ccccc3)[nH]n2)cc1Cl	PNC assembly inh inconclusive, ALDH1A1 inh 10µM
Cc1ccc(-c2cc(C(F)F)n3ncc(C(=O)N4CCCCC4c4cccnc4)c3n2)cc1 (stereo unspecified)	none (no result: PNC assembly inh, HPGD block)
COc1ccc(CCNC(=O)c2ccc(CNS(=O)(=O)c3cccc(Cl)c3)cc2)cc1OC	PNC assembly inh inconclusive, ALDH1A1 inh 3.55µM
O=C(N/N=C/c1ccc(Cl)cc1Cl)c1n[nH]c2c1CCCC2	PNC assembly inh -84
CCOCCCNC(=O)C(C)NS(=O)(=O)c1ccc(C)cc1 (stereo unspecified)	PNC assembly inh -90, ALDH1A1 inh inconclusive, HPGD block inconclusive
CCN1C(=O)C(Cc2nc3ccccc3c(=O)n2C)c2ccccc21 (stereo unspecified)	ALDH1A1 inh inconclusive
Cc1ccccc1Cn1c(=O)n(CCC(=O)NCc2ccc3c(c2)OCO3)c(=O)c2ccccc21	none
N#C/C(=C\c1ccc2c(c1)OCCO2)C(=O)NC1CCCCC1	HPGD block inconclusive
O=C(CSc1nnc(NC(=O)C2CC2)s1)Nc1ccc2c(c1)OCCO2	none (no result: PNC assembly inh, HPGD block)
Cc1cn([C@H]2C[C@@H](N=[N+]=[N-])[C@@H](CO)O2)c(=O)[nH]c1=O	none (no result: PNC assembly inh)
COc1cc(C(Nc2ccc3c(c2)OCO3)C(=O)NC2CCCCC2)cc(OC)c1OC (stereo unspecified)	ALDH1A1 inh 0.631µM
Cc1ccc(OCCn2cc(C#N)c3ccccc32)cc1	PNC assembly inh inconclusive
Cc1ccc(-c2nnc(-n3nc(C)cc3C)c3ccccc23)cc1	none
CCOc1ccc(C2C(C#N)=C(N)SC(N)=C2C#N)c(OCC)c1	ALDH1A1 inh 17.8µM
CC(C)n1nnnc1SCC(=O)c1ccc2c(c1)OCCO2	ALDH1A1 inh inconclusive
NN/C(=C\[N+](=O)[O-])Nc1ccc(Cl)cc1	ALDH1A1 inh 28µM (no result: PNC assembly inh, HPGD block)
O=C(O)/C=C/C(=O)Nc1ccc(OC(F)(F)Cl)cc1	ALDH1A1 inh 25µM (no result: PNC assembly inh, HPGD block)
CCCNc1nc(C)c(C(C)=O)cc1C#N	none
O=C(c1ccc(Br)o1)N1CCN(c2ccc3nnc(-c4ccc(F)cc4)n3n2)CC1	none
Cc1cc(=O)[nH]c2cc3oc4ccccc4c3cc12	none (no result: PNC assembly inh)
Cc1cccc(N2C(=O)CC(N3CCN(Cc4ccc5c(c4)OCO5)CC3)C2=O)c1 (stereo unspecified)	PNC assembly inh inconclusive, ALDH1A1 inh 22.4µM
Cc1cnc2cc(Cl)ccc2c1SCC(=O)O	none (no result: PNC assembly inh)
COc1ccc(/C(C)=N\Nc2nc(-c3ccc(Cl)cc3)cc(C(F)(F)F)n2)cc1OC	none
O=C(NN=C1CCCCC1)NC1CCCCC1	PNC assembly inh inconclusive, ALDH1A1 inh inconclusive
CSc1ccc(NC(=O)[C@H]2CCCC[C@@H]2C(=O)O)cc1	none (no result: PNC assembly inh)
O=C(c1cccs1)c1cn(CC(=O)N2CCc3ccccc3C2)c2ccccc12	ALDH1A1 inh inconclusive (no result: HPGD block)
CCN(CC)S(=O)(=O)c1ccc(N2CCCC2)c(NC(=O)Cc2ccc(OC)cc2)c1	ALDH1A1 inh 1.1µM (no result: PNC assembly inh, HPGD block)
O=C(CSc1nnc(SCc2ccc(Cl)cc2)s1)c1ccc2c(c1)OCO2	ALDH1A1 inh 2.2µM
Cc1ccccc1OCC(=O)O/N=C(\N)Cc1cccs1	ALDH1A1 inh 7.1µM
O=C(NC(=S)NC(=O)c1ccccc1F)c1ccccc1F	ALDH1A1 inh 2µM, HPGD block 13µM
COC(=O)CCCC1=CC2=C(c3ccccc3)C(=O)C(C)(OC(=O)C3CCCC3)C(=O)C2=CN1CCCOC(C)C (stereo unspecified)	ALDH1A1 inh inconclusive (no result: PNC assembly inh)
c1ccc(COc2ccccc2CNc2nn[nH]n2)cc1	none (no result: PNC assembly inh, HPGD block)
COCc1nnc(NC(=O)CSc2ccccc2)s1	none
CCCc1nnc(N2C(=O)c3cccc4cccc(c34)C2=O)s1	ALDH1A1 inh inconclusive, HPGD block inconclusive
CCOc1cc(C2C(C(=O)N3CCCCC3)=C(C)NC3=C2C(=O)CCC3)cc(Br)c1O (stereo unspecified)	ALDH1A1 inh inconclusive
COc1cccc(NC(=S)N2CCCC2c2ccc(OC)c(OC)c2)c1 (stereo unspecified)	none (no result: PNC assembly inh, HPGD block)
COc1ccc(Br)cc1/C=c1\sc2nc(-c3ccco3)nn2c1=O	ALDH1A1 inh 28µM, HPGD block 14µM
CCCCc1ccc(S(=O)(=O)NC2CCS(=O)(=O)C2)cc1 (stereo unspecified)	none (no result: PNC assembly inh, HPGD block)
CNc1cccccc1=S	ALDH1A1 inh 10µM, HPGD block 28µM
CC(OC(=O)C1=Cc2ccccc2OC1)C(=O)NC1CCCC1 (stereo unspecified)	PNC assembly inh -90
Cc1nnc(NC(=O)CSc2nc3c(c(=O)n(C)c(=O)n3C)n2C(C)C)s1	none (no result: PNC assembly inh, HPGD block)
C[C@H]1CC(C)(C)C[C@@](OCCN2CCCCC2)(c2ccccc2)C1	none (no result: PNC assembly inh)
O=C(c1ccccc1)N1CCN(C(=S)NCCc2ccccc2)CC1	ALDH1A1 inh inconclusive
O=C1CCCc2c1[nH]c1ccccc21	PNC assembly inh inconclusive (no result: HPGD block)
CCN(CC)C(=O)c1ccccc1NC(=O)CN1C(=O)c2ccccc2C1=O	none (no result: PNC assembly inh, HPGD block)
O=C(COc1cccnc1[N+](=O)[O-])c1ccc(Cl)s1	ALDH1A1 inh 0.71µM (no result: PNC assembly inh, HPGD block)
CCN(CC)c1ccc(/C=C2/C(=O)c3ccc(C(=O)O)cc3C2=O)cc1	ALDH1A1 inh 8.91µM, HPGD block 11.2µM
Cc1ccc(S(=O)(=O)N2CCC(=O)N(C(COCc3ccccc3)C(C)C)CC2)cc1 (stereo unspecified)	ALDH1A1 inh inconclusive
CC(=O)Nc1nnc(SCC(=O)NCC2CCCO2)s1 (stereo unspecified)	PNC assembly inh -100, ALDH1A1 inh inconclusive
CCN1CCN(C(=O)CCc2nnc(CCCCc3ccccc3)o2)[C@@H](C)C1=O	ALDH1A1 inh 8.91µM (no result: PNC assembly inh, HPGD block)
O=C(Cn1ncc2c(=O)oc3ccccc3c21)Nc1nc2ccccc2s1	PNC assembly inh inconclusive
CC(=O)c1cc2c(cc1O)OC(C)(C)C=C2	ALDH1A1 inh inconclusive, HPGD block 25µM (no result: PNC assembly inh)
Cc1n[nH]c(C)c1Sc1ccccc1N=Cc1cc(Cl)cc([N+](=O)[O-])c1O	ALDH1A1 inh inconclusive
CN(C)S(=O)(=O)c1ccc(Cl)c(NC(=O)COC(=O)CN2C(=O)NC(C)(C)C2=O)c1	PNC assembly inh inconclusive, ALDH1A1 inh inconclusive
C/C=C/CSc1nc2c(c(=O)[nH]c(=O)n2C)n1C(C)C	ALDH1A1 inh inconclusive
CCCCOC(=O)Nc1ccc(C(=O)OCCC)cc1	none
COc1cc(NC(=S)NN2CCN(C)CC2)cc(OC)c1OC	none (no result: PNC assembly inh, HPGD block)
COc1ccccc1-c1nn2c(-c3ccco3)nnc2s1	ALDH1A1 inh inconclusive, HPGD block inconclusive
COc1ccc2nc3oc(C(=O)N4CCN(c5cccc(C(F)(F)F)c5)CC4)cc3cc2c1	none
CC(C)[C@H](Nc1ncnc2nc[nH]c12)C(=O)O	none (no result: PNC assembly inh)
Cc1ccc(NC(=S)/C(=C(\[O-])c2ccc(C)c([N+](=O)[O-])c2)[n+]2ccccc2)cc1C	ALDH1A1 inh inconclusive
CS(=O)(=O)N1CCc2cc(-c3csc(NC(=O)Cc4ccccc4)n3)ccc21	PNC assembly inh -119, ALDH1A1 inh inconclusive
O=C(Nc1ccc(Br)cc1)C(c1ccccc1)c1ccccc1	none (no result: PNC assembly inh, HPGD block)
NC(=O)C[C@@H]1N[C@]2(C(=O)Nc3ccccc32)[C@@H]2C(=O)N(c3cc(C(F)(F)F)ccc3Cl)C(=O)[C@H]12	none
COc1ccc2oc(-c3ccc(C)c(NC(=O)c4ccc(N5CCOCC5)c([N+](=O)[O-])c4)c3)nc2c1	none
CCCCSc1nnc(CNC(=O)C23CC4CC(CC(C4)C2)C3)n1Cc1ccccc1	none
Cn1nccc1C(=O)Nn1cnnc1	none (no result: HPGD block)
O=C(O)COc1ccc(OCCNC[C@H](O)COc2ccccc2)cc1	none (no result: PNC assembly inh, HPGD block)
